Here are results for 20 molecules from the supplement of paper PMC9262897, “Low-cost anti-mycobacterial drug discovery using engineered E. coli” (Nature Communications, 2022).

Structures are written as SMILES. Where a name gives a salt, the structure may show the parent alone. ± gives the standard deviation of the averaged measurements.

In one experiment the test system is E. coli TESEC Mtb DapB. Nature of the experiment: growth (OD600 after 10 h); higher = more growth (less inhibition). The settings on record: arabinose induction (level): High; compound 0.1 mM; raw OD600 reference: median of DMSO wells […], cell-free background 0.041. As for the experimental part: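 TESEC E. coli strains in which the native enzyme is deleted and replaced by arabinose-inducible Mtb Asd, DapB, CysH or TrpD, each grown in its selective medium. Strains were screened against the Prestwick library at 0.1 mM and 1% DMSO in 384-well format at low and high arabinose induction. Growth is read as OD600 after 10 h in triplicate.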
Turning to `Oc1ccc2c3c1O[C@H]1[C@@H](O)CC[C@@]4(O)[C@@H](C2)N(CC2CCC2)CC[C@]314` [Nalbuphine hydrochloride], the growth was 0.195 ± 0.011.
On the same count and under the same terms, for `C[C@]12CC[C@H]3[C@@H](CCC4=CC(=O)CC[C@@H]43)[C@@H]1CC[C@@H]2O` [Nandrolone] the value was 0.1471 ± 0.0014; for `O=[N+]([O-])O[C@H]1CO[C@H]2[C@@H]1OC[C@H]2O[N+](=O)[O-]` [Isosorbide dinitrate], 0.213 ± 0.012; for `NCC(CC(=O)O)c1ccc(Cl)cc1` (racemic) [Baclofen (R,S)], 0.219 ± 0.017.
On the same count and under the same terms, the value for `C=CC[C@]1(O)CC[C@H]2[C@@H]3CCC4=CC(=O)CCC4=C3C=C[C@@]21C` [Altrenogest] was 0.148 ± 0.002; that for `C=C(C)[C@@H]1[C@H]2OC(=O)[C@@H]1[C@]1(O)C[C@H]3O[C@]34C(=O)O[C@H]2[C@]14C` [Picrotoxinin] was 0.197 ± 0.0075.
With `CC(=O)O[C@H]1C[C@@H]2CC[C@@H]3[C@H](CC[C@@]4(C)[C@H]3C[C@H]([N+]3(C)CCCCC3)[C@@H]4OC(C)=O)[C@@]2(C)C[C@@H]1[N+]1(C)CCCCC1` [Pancuronium bromide], the growth was found to be 0.191 ± 0.026.
Still for that read-out and setting: for `CC(Cc1ccccc1)NCCC(c1ccccc1)c1ccccc1` (stereo not given) [Prenylamine lactate] the value was 0.0466 ± 0.00036; for `CN1CCC2(C)c3cc(O)ccc3N(C)C12` (single isomer, unassigned; (-)) [(-)-Eseroline fumarate salt], 0.197 ± 0.0051.
Same read-out and setting: for `CCN(CC)C(C)C(=O)c1ccccc1` (stereo not given) [Amfepramone hydrochloride] the value was 0.202 ± 0.018.
The same measure, in the same setting: the value for `C[CH2][Hg][S]c1ccccc1C(=O)[O-].[Na+]` [Thimerosal] was 0.207 ± 0.019; that for `C=CCN1CC[C@]23c4c5ccc(O)c4O[C@H]2C(=O)CC[C@@]3(O)[C@H]1C5` [Naloxone hydrochloride] was 0.202 ± 0.0047.
Molecule `C[C@]12CC[C@@H](O)C[C@@H]1CC[C@@H]1[C@@H]2CC[C@]2(C)C(=O)CC[C@@H]12` [Androsterone] had a growth of 0.141 ± 0.013.
For the molecule `c1ccc2c(c1)OCC(C1=NCCN1)O2` (stereo not given) [Idazoxan hydrochloride], the growth was 0.183 ± 0.017.
Consider `C[C@]12N[C@H](Cc3ccccc31)c1ccccc12` [Dizocilpine maleate], for which the growth came to 0.179 ± 0.019.
The same measure, in the same setting: the value for `O=[N+]([O-])O[C@@H]1CO[C@H]2[C@@H]1OC[C@@H]2O` [Isosorbide mononitrate] was 0.176 ± 0.0055.
In turn, `CC[C@@]1(O)C(=O)OCc2c1cc1n(c2=O)Cc2cc3ccccc3nc2-1` [Camptothecine (S,+)] registered a growth of 0.199 ± 0.01.
`COc1ccc(OC)c(C(O)C(C)N)c1` (stereo not given) [Methoxamine hydrochloride] gave a growth of 0.223 ± 0.033.
For `C#CCN(C)[C@H](C)Cc1ccccc1` [Selegiline hydrochloride], the growth was 0.222 ± 0.018.
`O=C(NCNC(=O)NC1C(=O)NC(=O)N1CO)NC1C(=O)NC(=O)N1CO` (stereo not given) [Imidurea]: the growth was found to be 0.207 ± 0.024.

Staying with this experiment, now noted: arabinose induction (level): Low; compound 0.1 mM; raw OD600 reference: median of DMSO wells 0.227, cell-free background 0.041.
Molecule `Oc1ccc2c3c1O[C@H]1[C@@H](O)CC[C@@]4(O)[C@@H](C2)N(CC2CCC2)CC[C@]314` [Nalbuphine hydrochloride] gave a growth of 0.214 ± 0.029.
The same measure, in the same setting: for `C[C@]12CC[C@H]3[C@@H](CCC4=CC(=O)CC[C@@H]43)[C@@H]1CC[C@@H]2O` [Nandrolone] the value was 0.159 ± 0.0037; for `O=[N+]([O-])O[C@H]1CO[C@H]2[C@@H]1OC[C@H]2O[N+](=O)[O-]` [Isosorbide dinitrate], 0.27 ± 0.03.
Still for that read-out and setting: for `NCC(CC(=O)O)c1ccc(Cl)cc1` (racemic) [Baclofen (R,S)] the value was 0.246 ± 0.04; for `C=CC[C@]1(O)CC[C@H]2[C@@H]3CCC4=CC(=O)CCC4=C3C=C[C@@]21C` [Altrenogest], 0.162 ± 0.006.
In turn, `C=C(C)[C@@H]1[C@H]2OC(=O)[C@@H]1[C@]1(O)C[C@H]3O[C@]34C(=O)O[C@H]2[C@]14C` [Picrotoxinin] had a growth of 0.216 ± 0.0066.
On the same count and under the same terms, for `CC(=O)O[C@H]1C[C@@H]2CC[C@@H]3[C@H](CC[C@@]4(C)[C@H]3C[C@H]([N+]3(C)CCCCC3)[C@@H]4OC(C)=O)[C@@]2(C)C[C@@H]1[N+]1(C)CCCCC1` [Pancuronium bromide] the value was 0.203 ± 0.055; for `CC(Cc1ccccc1)NCCC(c1ccccc1)c1ccccc1` (stereo not given) [Prenylamine lactate], 0.04663 ± 0.00038; for `CN1CCC2(C)c3cc(O)ccc3N(C)C12` (single isomer, unassigned; (-)) [(-)-Eseroline fumarate salt], 0.209 ± 0.034.
Same read-out and setting: for `CCN(CC)C(C)C(=O)c1ccccc1` (stereo not given) [Amfepramone hydrochloride] the value was 0.218 ± 0.021; for `C[CH2][Hg][S]c1ccccc1C(=O)[O-].[Na+]` [Thimerosal], 0.214 ± 0.014.
Same read-out and setting: for `C=CCN1CC[C@]23c4c5ccc(O)c4O[C@H]2C(=O)CC[C@@]3(O)[C@H]1C5` [Naloxone hydrochloride] the value was 0.255 ± 0.059; for `C[C@]12CC[C@@H](O)C[C@@H]1CC[C@@H]1[C@@H]2CC[C@]2(C)C(=O)CC[C@@H]12` [Androsterone], 0.138 ± 0.011; for `c1ccc2c(c1)OCC(C1=NCCN1)O2` (stereo not given) [Idazoxan hydrochloride], 0.228 ± 0.021.
Molecule `C[C@]12N[C@H](Cc3ccccc31)c1ccccc12` [Dizocilpine maleate] came in with a growth of 0.18 ± 0.012.
On the same count and under the same terms, the value for `O=[N+]([O-])O[C@@H]1CO[C@H]2[C@@H]1OC[C@@H]2O` [Isosorbide mononitrate] was 0.216 ± 0.03; that for `CC[C@@]1(O)C(=O)OCc2c1cc1n(c2=O)Cc2cc3ccccc3nc2-1` [Camptothecine (S,+)] was 0.228 ± 0.039.
Still for that read-out and setting: for `COc1ccc(OC)c(C(O)C(C)N)c1` (stereo not given) [Methoxamine hydrochloride] the value was 0.222 ± 0.028; for `C#CCN(C)[C@H](C)Cc1ccccc1` [Selegiline hydrochloride], 0.219 ± 0.0087; for `O=C(NCNC(=O)NC1C(=O)NC(=O)N1CO)NC1C(=O)NC(=O)N1CO` (stereo not given) [Imidurea], 0.215 ± 0.032.
